For 16 compounds, growth inhibition results are on record in PubChem BioAssay (NCI).

Compounds without any hit were thinned out: in the full panel of roughly 79,000, 15% have a hit. A number with no mark means an inactive call. Calls of active or inactive are those of the source. Cut-off read from the data, not from the text of the source: active = growth inhibition above about 70%; inactive = the rest.

The experiment is described as follows: NCI Yeast Anticancer Drug Screen. Data for the sgs1 mgt1 strain (AID 161).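 Note: 0% = growth of cultures given vehicle only.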 The following applies: S. cerevisiae sgs1 mgt1 strain, at 50.0 µM, hits give high values. The method, boiled down:
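Growth of a repair-deficient yeast mutant was monitored after compound treatment and expressed as inhibition relative to vehicle-treated cultures.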
`COC(=O)[C@H]1O[C@H]1c1ccncc1`: the growth inhibition is 18.2%.
Regarding `O=[N+]([O-])c1ccc(NSc2ccccc2)cc1`, the growth inhibition is 90.2% (active).
For the compound `OCCOCCO[P+]1(OCCOCCO)n2c3ccc2C(c2ccccc2)=C2C=CC(=N2)C(c2ccccc2)=c2ccc(n21)=C(c1ccccc1)C1=NC(=C3c2ccccc2)C=C1`, the growth inhibition is 92% (active).
The value for `NCCSC1(O)C(=O)c2ccccc2-c2ccccc21` (stereo unspecified) was 99.1% (active); that for `C/C=C(\C)C(=O)O[C@@H]1CC(C)(C)CC2C3=CCC4[C@]56CC[C@](O)(OC5)C(C)(C)C6CC[C@@]4(C)C3(C)CC[C@]21C(=O)O` (stereo partly specified) was 87.2% (active).
As for `CSC(=S)NN=C1CCCCC1`, the growth inhibition is 93.8% (active).
With `O=C1c2ccccc2C(O)(C#Cc2ccccc2)c2cnccc21` (stereo unspecified) the figure was 98.2% (active).
As for `CCCCCC(CCCCC)C(=O)O`, the growth inhibition is 72% (active).
As for `CC(C)(N=Nc1ccc([N+](=O)[O-])cc1)[N+](=O)[O-]`, the growth inhibition was 83.3% (active).
The value for `CCCCCCCCCCCCCC(=O)N1CCOCC1` was 98% (active).
With `CCOc1ccccc1-c1nc2c(s1)C(=O)c1ccccc1C2=O` the figure was 92% (active).
With `c1ccc2c(c1)C[n+]1ccc3ccccc3c1-c1c3ccccc3cc[n+]1C2` the figure was 69.8%; with `Nc1cc2c(c[n+](CCCCCCCCCC[n+]3cc4c5ccccc5c(N)cc4c4ccccc43)c3ccccc23)c2ccccc12`, 85% (active); with `Cc1ccc(N=C(N)NN=C(c2ccc(Cl)cc2)c2ccc(Cl)cc2)cc1`, 57.6%.
`O/N=C(/C[n+]1csc2ccccc21)c1ccccc1`: the growth inhibition was 73.7% (active).
For the compound `COc1ccc(C2Oc3c(cccc3OC)C=C2[N+](=O)[O-])cc1` (stereo unspecified), the growth inhibition was 37.7%.
